Bioassay records deposited in PubChem BioAssay by National Center for Advancing Translational Sciences (NCATS).
Tb PGK inh: blocks T. brucei phosphoglycerate kinase | PGK/GAPDH coupled, Kinase-Glo luminescence, 60 min | P07378 | 0.043% of 380,000 active | Potency, µM (highest dose often 57.5 µM), without a hit: at the highest dose activity change, negative = inhibition, most hits filed as inhibitors; also: % is scaled to controls: 0 for no effect and ±100 for the full control effect; nearly all actives have a fitted effect of over 60% in size
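Recombinant glycosomal PGK reaction used 1,3-bisphosphoglycerate generated in-well by GAPDH (100nM final) in 100mM TEA pH 7.6, 5mM MgCl2, 0.01% Tween-20. After 60 minutes at room temperature, ATP was read by Kinase-Glo Plus luminescence end-point.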
Rango dissoc inh: inhibitors of RanGTP-induced Rango-importin beta complex dissociation; O95149+P62826; Biochemical FRET Rango-importin beta, RanGTP-induced dissociation; Potency, µM (titrated, usually from 46.1 µM), for the others: at the top dose activity change, negative = inhibition; 0.071% of 340,000 active; calls by dose curve; also: % of control where 0% means no effect; nearly all actives have a fitted effect of over 45% in size
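Rango/importin beta premix (0.1/0.25 uM final), PBS + 1 mM DTT + 0.02% Tween-20 + 0.1% BSA; cpd 5 min RT; FRET pre-read; + RanGTP-RCC1 (0.6 uM Ran, 2 mM GTP, 0.2 uM RCC1); 45 min RT; FRET post-read, ex 430, em 486/530 nm.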
Rango-impB inh: prevents formation of the Rango-importin beta complex | Q14974 | Rango CFP/YFP FRET sensor + importin beta, 45 min | Potency, µM (highest dose often 92.2 µM), inactives show at the top dose inhibition of complex formation | 0.031% of 340,000 active | AID 540263; calls by dose curve;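 also: 0% = DMSO wells and 100% = buffer wells lacking importin beta; nearly all actives have a fitted effect of over 15% in size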
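FRET biosensor (snurportin 1 IBB flanked by EYFP and cerulean), 50 nM, with compound 5 min, then 0.125 microM importin beta in PBS, 1 mM DTT, 0.02% Tween-20, 0.1% BSA. CFP/YFP ratio read after 45 min at room temperature; pre-read flags interference.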
ELG1 repair inh: inhibitors of ELG1-dependent DNA repair in HEK293T cells. HEK293T ELG1-luciferase reporter, luminescence, 16 h; DNA damage induced by 5-fluorouridine. Potency, µM (doses to about 46.1 µM), inactives show at the highest dose activity change, negative = inhibition, most hits filed as inhibitors. 2.3% of 330,000 active. AID 504467; also: % is scaled to controls: 0 for no effect and ±100 for the full control effect; nearly all actives have a fitted effect of over 55% in size
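5-Fluorouridine DNA damage + compound/DMSO, 2,000 cells/well, 16 h, 37 °C/5% CO2. ONE-Glo, 30 min RT, luminescence. Readout = decrease in reporter signal.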
Tb PFK block: inhibitors of T. brucei phosphofructokinase. O15648. AID 485367. Potency, µM (doses to about 57.5 µM), for the others: top-dose activity, negative = inhibition, actives largely listed as inhibitors. T. brucei PFK, ADP-Glo luminescence. 0.17% of 330,000 active;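 also: 0% = uninhibited 1x PFK enzyme wells and -100% = no-enzyme wells; nearly all actives have a fitted effect of over 60% in size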
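PFK 1.25 nM, F6P 0.5 mM, ATP 0.1 mM, 0.1 M TEA pH 8.0, 5 mM MgCl2, 0.01% Tween20, 0.1% BSA; 45 min RT. ADP-Glo readout. qHTS titration up to 57 uM; curves fitted, compounds curve-classed.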
PKM2 act: activators of human pyruvate kinase M2. Potency, µM (titrated, usually from 57.5 µM), inactives show at the highest dose activation, hits mostly activators. P14618. 0.34% of 260,000 active. purified PKM2, Kinase-Glo ATP luminescence, activation; response scale: 0% is enzyme alone, no compound; also: % is scaled to controls: 0 for no effect and ±100 for the full control effect; nearly all actives have a fitted effect of over 55% in size
Target sequence (P14618 whole entry, looked up): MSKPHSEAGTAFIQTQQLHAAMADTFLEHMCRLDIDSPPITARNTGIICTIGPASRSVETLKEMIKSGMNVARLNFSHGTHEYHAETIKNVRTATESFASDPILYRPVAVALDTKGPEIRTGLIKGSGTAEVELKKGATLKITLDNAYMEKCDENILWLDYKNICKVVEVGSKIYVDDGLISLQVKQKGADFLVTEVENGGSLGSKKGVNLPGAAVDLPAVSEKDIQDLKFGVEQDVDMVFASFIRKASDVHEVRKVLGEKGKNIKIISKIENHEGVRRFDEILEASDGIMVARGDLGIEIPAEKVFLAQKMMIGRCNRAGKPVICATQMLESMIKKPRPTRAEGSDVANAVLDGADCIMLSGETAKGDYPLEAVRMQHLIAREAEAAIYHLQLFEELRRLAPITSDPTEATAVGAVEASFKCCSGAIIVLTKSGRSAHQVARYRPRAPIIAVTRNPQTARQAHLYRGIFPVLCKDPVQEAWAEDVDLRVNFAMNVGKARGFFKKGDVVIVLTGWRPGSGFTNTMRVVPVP
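hPK-M2, >95% pure; 0.1 mM ADP / 0.5 mM PEP final; imidazole pH7.2 buffer w/ 7 mM MgCl2, 50 mM KCl; 1 h RT; Kinase-Glo lum. Intermediate enzyme activity for dual inhibitor/activator qHTS.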
* hit, by the source's call; i = inactive; u = inconclusive; x = not tested or not shown; [ ] = remark or other dose. Shown are actives, neighbours in structure and some others; about 2.4% of the full set was active somewhere. Unless noted, calls follow the shape of the dose curve; as a rule, active = well fitted curve in the direction sought with a large enough effect; inconclusive = small, poorly fitted or top-dose-only effect, or another doubt; inactive = no such curve, though single readings can be large; an effect the other way counts as inactive or inconclusive. Potency is read from the fitted curve at half-maximal effect.

SMILES	Tb PGK inh	Rango dissoc inh	Rango-impB inh	ELG1 repair inh	Tb PFK block	PKM2 act
CCC(C(=O)NCCN1CCOCC1)n1c2ccccc2c2nc(=O)cc(C)n21 (stereo not given)	i	3%	0%	15%	15%	x
O=C(COC(=O)c1ccccc1-c1nc2ccccc2s1)Nc1ccccc1C(F)(F)F	-2%	10%	0%	23µM*	0%	12%
COC(=O)c1ccccc1NC(=O)CN1CCC(NC(=O)c2ccc(C)cc2)CC1	-7%	1%	2%	16µM*	-6%	-10%
Nc1c2c(nc3ccn(Cc4ccccc4)c(=O)c13)CCC2	2%	3%	0%	13%	-8%	14µM*
CCc1ccccc1Nc1nn2c(=O)c3ccc(C(=O)NCc4ccccn4)cc3nc2s1	-10%	20%	-4%	u	2%	u
CC(=O)Oc1ccc(N2C(=O)c3cccc4c([N+](=O)[O-])ccc(c34)C2=O)cc1	-13%	u	u	18µM*	0%	-11%
CC(C)Cn1c(-c2ccco2)csc1=Nc1cccnc1	-2%	2%	0%	19%	0%	2%
CCCc1c(C(=O)N2CCN(c3ccccc3OC)CC2)cnn1-c1ccccc1	15%	-8%	4%	16µM*	-1%	-3%
CSc1ccc(/C=C(/NC(=O)c2ccc(C)cc2)C(=O)Nc2cccc(C)c2)cc1	5%	16%	-1%	16%	-1%	3%
CSc1ccc(CCNC(=O)CCc2nnc3ccc(N4CCC5(CC4)OCCO5)nn23)cc1	-2%	-17%	-1%	9.2µM*	-17%	2%
O=C(C1CCN(c2ncnc3c2nc2n3CCCCC2)CC1)N1CCN(c2ccc(F)cc2)CC1	-8%	-1%	2%	7.3µM*	-2%	x
COc1ccccc1NC(=O)c1cc2c(=O)n(Cc3cccs3)ccc2nc1C	7%	x	x	x	x	x
Cn1c(=O)[nH]c(=O)c2c1nc(N1CCN(c3cccc(Cl)c3)CC1)n2CCCc1ccccc1	x	x	x	u	-9%	-6%
COc1ccc(/C=C/C(=O)Nc2ccc(-n3nncc3-c3ccccc3)cc2)cc1OC	-1%	-21%	u	15µM*	-4%	5%
Cc1ccc(NC(=O)Cn2c(=O)n(Cc3ccc4c(c3)OCO4)c(=O)c3ccc(C(=O)NC4CCCCC4)cc32)c(C)c1	9%	x	x	x	x	x
CCc1ccc(CNC(=O)C2CCCN(c3nnc(C)c4c(C)n(-c5ccccc5)nc34)C2)cc1 (stereo not given)	-3%	1%	u	21µM*	-3%	x
Cc1cc(C)n2cc(CSc3nnnn3-c3ccccc3)nc2n1	i	-9%	1%	-2%	-15%	8.9µM*
O=S(=O)(NCc1ccccc1)c1ccc(S(=O)(=O)N(Cc2ccccn2)C2CCCC2)cc1	-6%	10%	2%	21µM*	-1%	-3%
CN1CCN(c2ccccc2NC(=O)c2ccc(-c3cccc([N+](=O)[O-])c3)o2)CC1	-3%	-1%	9%	u	0%	3%
CCOc1ccc(CCNC(=O)CCNC(=O)c2ccc(Br)cc2)cc1OCC	-2%	15%	0%	14%	-6%	4%
O=c1c(-c2ccco2)[n+]([O-])c2ccccc2n1OCc1ccccn1	i	-12%	u	-5%	0%	-1%
COc1ccccc1C1CCN(c2cc(O)ccc2[N+](=O)[O-])CC1	0%	1%	0%	12µM*	-5%	-4%
Cc1ccccc1CN1CCCC(C(=O)Nc2ccccc2Oc2cccnc2)C1 (stereo not given)	-9%	13%	-3%	8%	2%	0%[0.46 µM]
CCC(Sc1nnc(C)n2c1cc1sccc12)C(=O)Nc1ccccc1F (stereo not given)	i	x	x	x	x	x
CC(C)(C)c1ccc(Cn2nnc3c(=O)[nH]c(C4CCN(C(=O)c5ccco5)CC4)nc32)cc1	-5%	-4%	-3%	10µM*	0%	3%
